Reference: PubChem BioAssay (NCI)
“And” between values parts separate entries of the source, which are not always exact repeats. Equal values may be shown once. About 83,000 compounds went through this panel and 20% of them were active in at least one assay; those are over-represented in the sample as a whole.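 96-well plates, one dose, 48 hours. Percent growth reported; active if below 10.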 The source made the active and inactive calls.

How the values were obtained:
Assay in all cases: NCI-60 one-dose screen, 48 h (100 = growth as untreated, 0 = no growth, -100 = all killed)
Settings in all cases: 10 µM unless noted
T-47D breast = system: T-47D breast
BT-549 breast = system: BT-549 breast
MDA-MB-435 melanoma = system: MDA-MB-435 melanoma
SW-620 colon = system: SW-620 colon
MCF7 breast = system: MCF7 breast
HCT-116 colon = system: HCT-116 colon
HCC-2998 colon = system: HCC-2998 colon
KM12 colon = system: KM12 colon
MDA-MB-468 breast = system: MDA-MB-468 breast

Measured: growth

Cc1oc(-c2ccccc2)nc1CN[C@@H]1C[C@@H]2C[C@H]([C@H]1C)C2(C)C
active: T-47D breast 0.388% | MCF7 breast -4.81% | HCT-116 colon 9.06% | HCC-2998 colon -75.6% | MDA-MB-468 breast -83.7%
inactive: BT-549 breast 39.3% | MDA-MB-435 melanoma 71.3% | SW-620 colon 22.8% | KM12 colon 64.3%

CC(C)(C)OC(=O)N1C/C(=C\c2ccc(F)cc2)C(=O)/C(=C/c2ccc(F)cc2)C1
active: BT-549 breast -88.1% | MDA-MB-435 melanoma -82.6% | SW-620 colon -67.7% | MCF7 breast -66.5% | HCT-116 colon -81.5% | HCC-2998 colon -98% | KM12 colon -90.7% | MDA-MB-468 breast -82.3%
inactive: T-47D breast 14.4%

Cc1ccc(C(=O)Nc2cc(-n3cnc(F)c3)cc(C(F)(F)F)c2)cc1C#Cc1cnc2cccnn12
inactive: T-47D breast 76.1% | BT-549 breast 60.1% | MDA-MB-435 melanoma 46.4% | SW-620 colon 45.1% | MCF7 breast 38.8% | HCT-116 colon 19% | HCC-2998 colon 70.6% | KM12 colon 39.1% | MDA-MB-468 breast 81.7%

COC(=O)CSC1=C(C)C(=O)C(OC)=C(OC)C1=O
inactive: T-47D breast 36.2% | BT-549 breast 79% | MDA-MB-435 melanoma 89.2% | SW-620 colon 84.5% | MCF7 breast 86.6% | HCT-116 colon 29.6% | HCC-2998 colon 120% | KM12 colon 93.5% | MDA-MB-468 breast 52%

COc1ccc(-c2cc(C(=O)N=Nc3c(O)[nH]c4ccc(Cl)cc34)c3ccccc3n2)cc1
inactive: T-47D breast 102% | BT-549 breast 107% | MDA-MB-435 melanoma 44.4% | MCF7 breast 19.2% | HCT-116 colon 65.6% | HCC-2998 colon 19.3% | KM12 colon 28% | MDA-MB-468 breast 74.9%
active: SW-620 colon 7.42%

Cc1nn(-c2ccccc2)c2nc(C)n(C(=O)N/N=C/c3cccc([N+](=O)[O-])c3)c(=O)c12
inactive: T-47D breast 91.4% | BT-549 breast 155% | MDA-MB-435 melanoma 96.5% | SW-620 colon 103% | MCF7 breast 77.1% | HCT-116 colon 87.5% | HCC-2998 colon 113% | KM12 colon 100% | MDA-MB-468 breast 73.1%

COc1cc(/C=C/C(=O)c2cnn(-c3cc(=O)[nH]c4ccc(C)cc34)c2C)cc(OC)c1OC
active: T-47D breast 1.32% | BT-549 breast -57.2% | MDA-MB-435 melanoma 1.91% | SW-620 colon -57.6% | MCF7 breast -15.7% | HCT-116 colon -77.3% | HCC-2998 colon -99% | KM12 colon -41.8% | MDA-MB-468 breast -77.3%

C[C@H](NC(=O)c1ccc2c(-c3ccc(C(F)(F)F)cc3)cccc2c1)c1ccccn1
inactive: T-47D breast 18% | BT-549 breast 54.3% | MDA-MB-435 melanoma 56% | SW-620 colon 68.1% | MCF7 breast 26% | HCT-116 colon 35.4% | HCC-2998 colon 49.9% | KM12 colon 47.5%
active: MDA-MB-468 breast 7.67%

O=C(CCl)Nc1ccc(C(=O)/C=C/c2cc3ccccc3nc2Cl)cc1
-54.9% (active) and 52.1% (inactive): MDA-MB-435 melanoma
-68.6% (active) and 22.5% (inactive): KM12 colon
-78.3% (active) and 48.9% (inactive): SW-620 colon
-93.4% (active) and 51.1% (inactive): HCC-2998 colon
-82.4% (active) and 45.6% (inactive): BT-549 breast
-46.9% (active) and 51.1% (inactive): T-47D breast
-82.5% (active) and 54.9% (inactive): MDA-MB-468 breast
-57.1% (active) and 24.9% (inactive): MCF7 breast
8.67% (active) and 39.7% (inactive): HCT-116 colon

Cc1ccc(N=Nc2c(N)nn3c(-c4cc5ccccc5oc4=O)ccnc23)cc1
active: HCC-2998 colon -21.1%
inactive: T-47D breast 55.7% | BT-549 breast 74.5% | MDA-MB-435 melanoma 55.9% | SW-620 colon 30.7% | MCF7 breast 26.6% | HCT-116 colon 11.1% | KM12 colon 31.3% | MDA-MB-468 breast 14.9%

COc1cc(/C=N/NC(=O)c2ccc(OCc3nc4ccc(C)cc4[nH]3)cc2)cc(OC)c1OC
inactive: T-47D breast 35.1% | BT-549 breast 45.4% | MDA-MB-435 melanoma 49.1% | SW-620 colon 40.7% | MCF7 breast 38.2% | HCT-116 colon 21.2% | HCC-2998 colon 65.5% | KM12 colon 57% | MDA-MB-468 breast 41.5%

COc1ccc(NC(=O)Cn2c(/C=C/c3cccc(OC)c3)nc3ccccc3c2=O)cc1
inactive: BT-549 breast 73.8% | MDA-MB-435 melanoma 59.1% | SW-620 colon 41.2% | HCT-116 colon 13.9% | HCC-2998 colon 92.5% | KM12 colon 82.5% | MDA-MB-468 breast 71.4%
active: T-47D breast -15%

COc1ccc(/C=C/C(=O)c2ccc(S(=O)(=O)NCCNc3nc(N(C)C)nc(N4CCOCC4)n3)cc2)cc1
inactive: T-47D breast 83.5% | BT-549 breast 105% | MDA-MB-435 melanoma 81.8% | SW-620 colon 68.7% | MCF7 breast 11.8% | HCC-2998 colon 116% | KM12 colon 64.8% | MDA-MB-468 breast 76.3%
active: HCT-116 colon -9.23%

COc1ccc([C@H]2C(C(=O)c3ccc(Cl)cc3)C3(N[C@@H]2c2ccccc2)C(=O)Nc2ccccc23)cc1 (stereo not given in full)
inactive: T-47D breast 16.8% | BT-549 breast 84.3% | MDA-MB-435 melanoma 23.4% | SW-620 colon 34.7% | HCT-116 colon 26.1% | HCC-2998 colon 13.7% | KM12 colon 15.5% | MDA-MB-468 breast 28.5%

COc1ccccc1NC(=O)c1ccc(NC(=O)CCl)s1
inactive: T-47D breast 40.6% | HCC-2998 colon 27.2% | KM12 colon 25.8%
active: BT-549 breast -57.7% | MDA-MB-435 melanoma 0.365% | SW-620 colon -18.5% | MCF7 breast -35% | HCT-116 colon -68.5% | MDA-MB-468 breast -29.6%

O=C1Nc2cc(-c3ccc(NS(=O)(=O)c4ccc(F)c(Cl)c4)cc3)ccc2/C1=C/c1ccc[nH]1
inactive: T-47D breast 14.7% | BT-549 breast 19.7% | MDA-MB-435 melanoma 55.1% | SW-620 colon 33.9% | HCT-116 colon 12% | HCC-2998 colon 17.1% | KM12 colon 13.6%

COc1ccc2[nH]c(O)c(N=Nc3nc(-c4ccc(Br)cc4)cs3)c2c1
inactive: BT-549 breast 35% | MDA-MB-435 melanoma 50.3% | HCC-2998 colon 51.4% | KM12 colon 55.6%
active: T-47D breast -27.2% | SW-620 colon 4.99% | MCF7 breast -16.4% | HCT-116 colon -63.1% | MDA-MB-468 breast -7.45%

O=C(N/N=C/c1ccc(-c2cccc([N+](=O)[O-])c2)s1)c1[nH]c2ccc(Br)cc2c1-c1ccccc1
inactive: T-47D breast 92.5% | BT-549 breast 88.4% | MDA-MB-435 melanoma 98.3% | SW-620 colon 99% | MCF7 breast 54.4% | HCT-116 colon 82.9% | HCC-2998 colon 107% | KM12 colon 109% | MDA-MB-468 breast 103%

COc1cc(C=O)ccc1Oc1nc(Nc2ccc(F)cc2)nc(N(C)C)n1
inactive: T-47D breast 33.3% and 66.1% | BT-549 breast 77.3% and 16.5% | MDA-MB-435 melanoma 71.1% and 88.1% | SW-620 colon 94.4% and 50.4% | HCT-116 colon 64.9% and 20.3% | HCC-2998 colon 108% and 75.6% | KM12 colon 99.3% and 68.5% | MDA-MB-468 breast 36.4% and 53.5%

O=C(CSc1nc2sc3c(c2c(=O)n1-c1ccc(Cl)cc1)CCCC3)N/N=C/C=C/c1ccccc1
inactive: KM12 colon 39.9%
active: T-47D breast -24.5% | BT-549 breast -73.7% | MDA-MB-435 melanoma -50.1% | SW-620 colon -55.5% | HCT-116 colon -13.5% | HCC-2998 colon 6.29% | MDA-MB-468 breast -81.6%

O=C(NN1C(=O)/C(=C/C=C/c2ccc([N+](=O)[O-])o2)SC1=S)c1ccc([N+](=O)[O-])cc1
active: T-47D breast -60.9% | BT-549 breast -93.2% | MDA-MB-435 melanoma -86.9% | SW-620 colon -77.7% | HCT-116 colon -76.3% | HCC-2998 colon -94.8% | KM12 colon -94.9% | MDA-MB-468 breast -79.3%

CN(C)c1nc(NCCNS(=O)(=O)c2ccc(C3=Nc4c(N)nc(N)nc4NC(c4ccc(C(F)(F)F)cc4)C3)cc2)nc(N2CCOCC2)n1 (stereo not given)
active: BT-549 breast 1.02% | MDA-MB-468 breast 5.66%
inactive: T-47D breast 24.7% | MDA-MB-435 melanoma 44.3% | SW-620 colon 54.7% | HCT-116 colon 17.1% | HCC-2998 colon 27.3% | KM12 colon 47.8%

O=C(CSc1nc2sc3c(c2c(=O)n1-c1ccc(Cl)cc1)CCCC3)NNC(=O)c1ccc(Br)cc1
inactive: T-47D breast 58.5% | BT-549 breast 74.5% | MDA-MB-435 melanoma 97.3% | SW-620 colon 76.1% | HCT-116 colon 64% | HCC-2998 colon 108% | KM12 colon 96.6% | MDA-MB-468 breast 69.7%

COc1cc(CNC(=O)C[C@H](C)CCC=C(C)C)ccc1OCc1cn(-c2ccc(Cl)c(Cl)c2)nn1
inactive: T-47D breast 33.6% | BT-549 breast 71.7% | MDA-MB-435 melanoma 91.3% | SW-620 colon 29.9% | HCT-116 colon 29.8% | HCC-2998 colon 93.5% | KM12 colon 82.7% | MDA-MB-468 breast 55%

O=C1Nc2ccccc2/C1=C/C(=O)c1cc2ccccc2oc1=O
active: SW-620 colon 2.06%
inactive: T-47D breast 83.2% | BT-549 breast 111% | MDA-MB-435 melanoma 110% | HCT-116 colon 66% | HCC-2998 colon 140% | KM12 colon 95.9% | MDA-MB-468 breast 54.4%

CCCCNC(=S)Nc1ccc(OCc2nc3ccc(Cl)cc3[nH]2)cc1
active: HCC-2998 colon 3.65% | MDA-MB-468 breast 3.25%
inactive: T-47D breast 22.2% | BT-549 breast 31.7% | MDA-MB-435 melanoma 29.4% | SW-620 colon 21.8% | HCT-116 colon 11.2% | KM12 colon 29.3%

CN1CCN(C(=O)CCN(C(=O)Oc2cc3c(c4ccccc24)[C@H](CCl)CN3C(=O)c2cc3cc(OCCCN4CCC4)ccc3[nH]2)[C@H]2CCSSC2)CC1
active: T-47D breast -40.9% | BT-549 breast -68.3% | MDA-MB-435 melanoma -37.1% | SW-620 colon -54.2% | HCT-116 colon -42.7% | HCC-2998 colon -91.2% | KM12 colon -63.3% | MDA-MB-468 breast -82.9%
